# Experimental data: ChEMBL document CHEMBL1157539, “Thousands of chemical starting points for antimalarial lead identification” (Nature, 2010)
# Experiments:
# Type in all cases: functional
# Plasmodium falciparum [1] = assay: GSK_TCMDC: Inhibition of Plasmodium falciparum 3D7 in whole red blood cells, using parasite LDH activity as an index of growth. Test compounds present at 2uM
# Plasmodium falciparum [2] = assay: GSK_TCMDC: Inhibition of Plasmodium falciparum Dd2 in whole red blood cells, using parasite LDH activity as an index of growth. Test compounds present at 2uM
# HepG2 = assay: GSK_TCMDC: Percent inhibition of human HepG2 cell line. Test compounds present at 10uM.
SMILES,Inhibition (Plasmodium falciparum [1]) [%],Inhibition (Plasmodium falciparum [2]) [%],Inhibition (HepG2) [%]
Cc1c(CNCCN2CCCCC2)c(C(=O)O)c(C)n1Cc1ccc(Cl)cc1,97,93,4
COc1ccc(Nc2nccc(N3CCC(NC(=O)Nc4cccc(OC)c4)C3)n2)cc1 (stereo not given),99,48,23
Fc1ccc2[nH]c(-c3ccc(-c4cccc(CN5CCN(CCN6CCOCC6)CC5)c4)cc3)nc2c1.O=C(O)C(F)(F)F,100,100,35
COc1ccc(-c2cc(NCc3ccc(-n4ccnc4)cc3)nc(Nc3ccccc3)n2)cc1,100,79,8
COc1cccc(-c2ccc3c(-c4ccc(F)cc4)cnc(N)c3c2)c1.O=CO,100,70,27
CCCCCCCc1c(C)nc2cc(OC)ccc2c1O,99,98,5
COc1ccc2nccc([C@@H](O)CN3CCC(NC(=O)Cc4cc5ccccc5s4)CC3)c2c1,92,42,16
COc1ccc2c(c1)OC(C)(C)CC2=NOS(=O)(=O)c1ccc(C)cc1,97,12,10
CCCNS(=O)(=O)c1ccc(NC(=O)C(C)Oc2ccc([N+](=O)[O-])cc2)cc1 (stereo not given),100,37,3
Cc1cccc(-n2nc(C)c3c2NC(=O)CC3C(=O)c2ccc(Cl)s2)c1 (stereo not given),92,85,13
CC[C@H](NC(=O)c1c(CCCN2CCN(c3ccccc3)CC2)c(-c2ccccc2)nc2cc(O)ccc12)c1ccccc1,96,97,12
COc1cc(NC(=O)N2CCOC(CCN3CCC(c4ccccc4)CC3)(c3ccc(Cl)c(Cl)c3)C2)cc(OC)c1OC (stereo not given),93,73,15
COc1cc(Nc2ccnc3cc(-c4ccncc4)ccc23)cc(OC)c1OC.Cl,89,39,9
COc1cc2nc(NCCn3nc(C)cc3C)nc(NCCc3ccccc3)c2cc1OC,100,100,28
CC(C)[C@H](NC(=O)c1ccc(O)c(-c2ccc(Cl)c(Cl)c2)c1)C(=O)NCCN1CCCC1,98,83,4
CCn1c2ccccc2c2cc(Cc3cnc(N)nc3N)ccc21.Cl,94,0,28
Cc1cc2ccc(/C=C/C(=O)NC3CCC(CCN4CCc5ccc(C#N)cc5CC4)CC3)cc2[nH]1.Cl (stereo not given),84,56,19
Br.CCCCCCCCn1ccc(=N)cc1,91,84,49
O=C(O)C(F)(F)F.O=c1ccc2ccc(F)c3c2n1CC3CN1CCC(NCc2cccc(-c3cccs3)c2)CC1 (stereo not given),100,75,17
Cc1cccc2nc(-c3ccc(-c4ccc(CN5CCCC(O)C5)cc4)s3)[nH]c12.O=C(O)C(F)(F)F (stereo not given),100,29,38

SMILES,Inhibition (Plasmodium falciparum [1]) [%],Inhibition (Plasmodium falciparum [2]) [%],Inhibition (HepG2) [%]
Cc1nc(NCCCn2ccnc2)cc(-c2cncc(-c3ccc(OC(F)(F)F)cc3)c2)n1,99,11,2
CN(C)Cc1ccc(-c2cccc(NC(=O)c3ccc(Cl)cc3)c2)cc1.O=C(O)C(F)(F)F,94,13,24
Fc1ccc(C=NN=c2cc[nH]c3ccc(C(F)(F)F)cc23)cc1,90,6,22
Cc1ccc2[nH]c(C)cc(=NN=Cc3cccc(Cl)c3)c2c1,100,98,12
CC1(C)N=C(N)N=C(N)N1c1cccc(C(F)(F)F)c1.Cl,95,68,60
CC1CCCN(C(=O)c2cc(-c3ccccn3)nc3c(Cl)cccc23)C1 (stereo not given),86,9,2
CCn1c(-c2nonc2N)nc2c(-c3cccc(NC(=O)NC45CC6CC(CC(C6)C4)C5)c3)ncc(OCCCN)c21.O=C(O)C(F)(F)F,94,63,100
COc1ccc2ncc(F)c(CCN3CC[C@@H](CNCc4cc5c(cn4)OCS5)C3)c2n1.Cl,98,29,3
CCN1CCN(c2cc(C)c3cc(NC(=O)c4cccc(C(F)(F)F)c4)ccc3n2)CC1,100,85,24
Clc1cc(Cl)c2cc(CN[C@H]3CCC[C@@H]3CNc3nc4ccccc4[nH]3)[nH]c2c1,99,58,85
COc1ccccc1-c1cccc(CNC2CCN(CC3Cn4c(=O)ccc5ccc(F)c3c54)CC2)c1.O=C(O)C(F)(F)F (stereo not given),91,0,30
Cc1cc(O)c(-c2cc(C(=O)Nc3cccnc3)[nH]n2)cc1C,97,97,12
COc1ccc(-c2cccc(NC(=O)c3cccc(Cl)c3)c2)cc1CN1CCN(C)CC1.O=C(O)C(F)(F)F,100,48,27
O=C(Nc1ccc(Cl)cc1)NC1CCN(CCCCCNC(=O)C2CC2c2ccc(Cl)c(Cl)c2)CC1 (stereo not given),100,18,51
COc1ccc(C(=O)N[C@@H](CC(C)C)C(=O)N[C@H](/C=N/NC(=O)c2ccccc2)CCc2ccccc2)cc1OCCN1CCOCC1,96,86,2
CCc1c[nH]c2c(N3CCCC3=O)cc(C(=O)N[C@@H](Cc3ccccc3)[C@H](O)CNC3CCCCC3)cc12.O=CO,100,98,12
C=CCc1cc(SC)ccc1Oc1ccc(N)cc1.Cl,96,2,12
C[C@H](NC(=O)c1c(CN2CCC(N3CCCCC3=O)CC2)c(-c2cccs2)nc2ccccc12)C1CCCCC1,91,73,8
COc1ccc(CNCc2ccc(-c3ccc(-c4nc5ccccc5[nH]4)cc3)cc2)cc1.O=C(O)C(F)(F)F,100,89,63
COc1ccc(NC(=O)c2csc(-c3cc(NC(=O)c4ccnc(N5CCCC5)c4)ccc3C)c2)cc1N1CCN(C)CC1.O=C(O)C(F)(F)F,100,80,4

SMILES,Inhibition (Plasmodium falciparum [1]) [%],Inhibition (Plasmodium falciparum [2]) [%],Inhibition (HepG2) [%]
CC(=O)c1ccc2nc[nH]c(=O)c2c1,96,99,79
COc1cccc(CNC[C@@H](O)[C@H](Cc2ccccc2)NC(=O)c2cc(C(C)C)cc(N3CCCC3=O)c2)c1,95,61,1
O=C(NCc1ccccc1)Nc1ccc(-c2ccc(-c3nc4cc(C(F)(F)F)ccc4[nH]3)cc2)cc1,99,23,40
O=C(N[C@@H](CC1CCCCC1)C(=O)NCc1cccc(C(F)(F)F)c1)c1ccc(O)c(-c2ccc(Cl)c(Cl)c2)c1,98,100,0
Cc1ccc(C(c2nnnn2C2CCCC2)N(Cc2ccco2)Cc2ccccc2Cl)cc1 (stereo not given),85,78,8
CCc1ccc(NC(=O)c2cccc(CN3CCCN(CC4CCCCC4)CC3)c2)cc1.O=C(O)C(F)(F)F,85,41,62
O=C(C1COc2ccccc2O1)N(CCCn1ccnc1)Cc1csc(-c2ccc(CNCc3ccccc3)cc2)n1.O=C(O)C(F)(F)F (stereo not given),100,18,15
CC(CN(C)C)C(=O)Nc1cccc(-c2ccc(-c3nc4ccccc4[nH]3)s2)c1 (stereo not given),100,47,13
O=C(NCC1CC1)C1CCN(C(c2ccc(Cl)cc2)c2ccc(Cl)cc2)CC1,99,95,3
Nc1nc2c(c(=O)[nH]1)CN(S(=O)(=O)c1ccc(C(=O)N[C@@H](CCC(=O)O)C(=O)O)cc1)CC2,95,96,49
O=C(O)C(F)(F)F.c1ccc2[nH]c(-c3ccc(-c4ccc(CNCC5CCCO5)cc4)s3)nc2c1 (stereo not given),100,87,27
COc1ccc(NC(=O)N2CCCN(CCCCCNC(=O)/C=C/c3ccc(Cl)cc3)CC2)cc1Cl,97,1,15
CCN(CC)CCN(Cc1ccc(-c2ccc(C(F)(F)F)s2)cc1)C(=O)Cn1c(CCc2cccc(F)c2F)nc(=O)c2ccccc21.O=C(O)C(O)C(O)C(=O)O,94,31,43
COc1ccc(Nc2nc(C)cc(NCc3ccc(-c4c(C)noc4C)cc3)n2)cc1,99,50,48
CCc1ccc(-n2c(NC(=O)c3ccccc3)nc3ccc(S(=O)(=O)NC(C)C(C)C)cc32)cc1 (stereo not given),88,0,48
O=C(C=Cc1ccc(Cl)c(Cl)c1)NCCCCCN1CCCC(CCCNS(=O)(=O)c2ccc(Br)cc2)C1 (stereo not given),88,5,43
Cc1cc(-c2nc3cc(C(=N)N)ccc3[nH]2)c(C)cc1-c1nc2cc(C(=N)N)ccc2[nH]1.Cl,96,97,0
Cc1[nH]c(C)c(-c2ccc(-c3ccccc3F)nc2)c(=O)c1Br,97,97,2
CCNC(=O)Nc1cccc(-c2cccc(-c3nc4cc(C(F)(F)F)ccc4[nH]3)c2)c1,91,32,50
Cl.O=S(=O)(Nc1cc2c(cc1OCCCN1CCCCC1)CCNCC2)c1ccc(-c2ccc(Cl)cc2)cc1,100,19,77
